From the supplement of paper PMC3334620
Whole data set: some 33,000 sequences, median “E-score (-0.5 to 0.5)” near -0.032, cut for the highest 2% near 0.36. The list comes from a sample in which the highest values are over-represented; it also holds similar and randomly drawn sequences.

Target: T1, Sko1 (UniProt Q02100)
T1 sequence: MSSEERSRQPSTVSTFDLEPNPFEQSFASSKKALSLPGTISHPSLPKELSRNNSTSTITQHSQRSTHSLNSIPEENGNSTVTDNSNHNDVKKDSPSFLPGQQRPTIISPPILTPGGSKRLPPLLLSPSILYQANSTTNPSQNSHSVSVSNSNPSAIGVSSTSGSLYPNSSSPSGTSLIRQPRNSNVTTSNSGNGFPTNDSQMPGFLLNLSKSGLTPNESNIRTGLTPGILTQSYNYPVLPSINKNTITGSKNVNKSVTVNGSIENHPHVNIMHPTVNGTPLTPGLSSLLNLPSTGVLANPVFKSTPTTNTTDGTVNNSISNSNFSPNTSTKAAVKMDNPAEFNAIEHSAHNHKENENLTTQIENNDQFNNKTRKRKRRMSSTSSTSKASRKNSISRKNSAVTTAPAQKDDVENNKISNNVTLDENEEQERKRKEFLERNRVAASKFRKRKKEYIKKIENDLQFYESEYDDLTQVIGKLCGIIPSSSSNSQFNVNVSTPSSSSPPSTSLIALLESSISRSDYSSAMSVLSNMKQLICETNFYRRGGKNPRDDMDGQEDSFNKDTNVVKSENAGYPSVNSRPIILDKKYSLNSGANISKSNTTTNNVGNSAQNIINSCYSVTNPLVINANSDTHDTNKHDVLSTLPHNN
Assay: PBM E-score (8-mer binding enrichment) (E-score (-0.5 to 0.5)); higher = stronger / more preferred TF binding
Conditions: protein concentration: 200 nM; construct: GST-full length
Outline: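 For each ungapped eight-base word taken together with its reverse complement, the Universal PBM Analysis Suite assigned an E-score. Binding data came from GST-tagged yeast transcription factors, applied at about 100-200 nM, on universal all-10-mer Agilent arrays made double-stranded by primer extension. Fluorescent anti-GST marked bound protein, and scans were normalised with masliner.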

| Sequence | PBM E-score |
| --- | --- |
| CAATATTA | 0.264 |
| ACCTATAT | 0.257 |
| AATTACGG | 0.26 |
| TCATTGAA | 0.146 |
| CGCAAGCA | 0.0501 |
| ACGTGCGG | 0.308 |
| ACGTACCA | 0.444 |
| ACGACGAT | 0.127 |
| AAACGTTG | 0.112 |
| ATTTTGGC | 0.11 |
| ACGTGCGC | 0.381 |
| TTGTGAAA | 0.119 |
| TTACAGAA | -0.0258 |
| GGCTTCCA | -0.218 |
| AACGTTAA | 0.243 |
| AAATGATT | 0.263 |
| ATGTGTGC | -0.0761 |
| CCCCCCAC | -0.372 |
| AGTCATCC | -0.0488 |
| GCGTTGTA | 0.057 |
| CCAACGTC | 0.236 |
| AGGTCACT | -0.0104 |
| AAACGTCG | 0.238 |
| AGCTCAAA | 0.0839 |
| GGTCACGA | -0.0631 |

| Sequence | PBM E-score |
| --- | --- |
| CATCGTCG | -0.16 |
| TCGTAGCA | 0.217 |
| ACGTTTCC | 0.294 |
| GATGACGA | 0.474 |
| AGTGACAA | 0.0709 |
| CCTCATTC | -0.0556 |
| TAACGGCA | 0.0289 |
| AAATTCTG | 0.052 |
| AAGATTAG | 0.062 |
| GGTCGTGA | 0.0516 |
| AAGGTATT | 0.131 |
| GTTCCGCA | 0.00536 |
| CCTGGCTC | -0.137 |
| CGCACGCA | 0.211 |
| CGTAACAA | 0.344 |
| ATTGACTA | -0.0436 |
| GGCATTGA | -0.104 |
| CAGTATGC | -0.0805 |
| GACGCACA | 0.36 |
| ATCGTCCC | -0.0614 |
| ACTAGACT | -0.176 |
| ATCGTACG | 0.282 |
| CATGGTAG | -0.193 |
| CTCGTAAA | 0.139 |
| CACTGGGC | -0.304 |

| Sequence | PBM E-score |
| --- | --- |
| AGATTACG | 0.459 |
| CTGTAATA | 0.042 |
| GCCGCTCC | -0.396 |
| GGGGCGAC | -0.228 |
| AAACCTGC | -0.203 |
| AAGGTCGA | -0.0566 |
| CCTTTACG | 0.278 |
| TACGTGGA | 0.424 |
| ACGTACAC | 0.444 |
| TAGAGAGA | -0.0704 |
| CTTACTTA | 0.0934 |
| CCTCACTC | -0.0833 |
| ACATACGC | 0.28 |
| AGCCCCCC | -0.355 |
| CGATTACC | -0.0987 |
| ACGTCTTA | 0.408 |
| GTGATCAA | 0.189 |
| ACGCGTAC | 0.307 |
| AGCTTCCT | 0.0027 |
| GTCGTCAC | 0.41 |
| CAGATCTC | -0.196 |
| AAACACGC | 0.316 |
| ATGCGTCC | -0.124 |
| TATTACCA | 0.227 |
| AGATTACT | 0.201 |

| Sequence | PBM E-score |
| --- | --- |
| ACGTCACG | 0.486 |
| GCGTGTCA | 0.216 |
| ACGTCGTA | 0.399 |
| ACGTTTAG | 0.355 |
| CTTCGCGC | 0.217 |
| CTGACGCA | 0.403 |
| CTACGCGA | 0.167 |
| ACAACGTG | 0.218 |
| AGGCCCAT | -0.288 |
| ACTTGTGG | -0.0685 |
| AATTTCAC | -0.0415 |
| CGTAAGAA | 0.349 |
| GCGTGCGA | -0.0187 |
| AGTGCGTA | 0.376 |
| ATTACGTG | 0.487 |
| GCACGTCC | 0.0489 |
| CGTGCTAC | 0.208 |
| AACGTAGA | 0.357 |
| AGGTGTTG | 0.0206 |
| GGCCGTCA | -0.184 |
| ACGCCACA | 0.234 |
| CCGCAACC | -0.2 |
| GTAATATA | 0.374 |
| AGTGCAGA | -0.0919 |
| AGTGACGC | 0.416 |

| Sequence | PBM E-score |
| --- | --- |
| ACGTCAGA | 0.479 |
| CGAAGGGC | -0.104 |
| ACTATGAC | 0.342 |
| AAGCGGGT | -0.268 |
| ATACGCAG | 0.296 |
| AGGTTTAT | 0.0336 |
| CCTATGTA | -0.0157 |
| CCTGAGGC | -0.278 |
| CGCTAAGA | 0.0374 |
| AAGGCACG | 0.132 |
| ACGAGTCC | -0.0325 |
| ACAACGTC | 0.368 |
| CGTCATAA | 0.487 |
| ATACGCAA | 0.447 |
| GCAACGCA | 0.0485 |
| CTCGGTAC | -0.0539 |
| ACCGTAGT | -0.122 |
| GCGTAGAA | 0.178 |
| CGCATACA | 0.0477 |
| AGTACGGC | -0.101 |
| AACATTCC | 0.0401 |
| ACGACGTG | 0.365 |
| ACTGGTAT | -0.17 |
| CGCTAGCG | -0.26 |
| AAATGACA | 0.272 |

| Sequence | PBM E-score |
| --- | --- |
| ACTGAAGT | -0.0247 |
| ATGACGCG | 0.476 |
| ACTCTTGG | -0.179 |
| CATGCCTC | 0.0373 |
| TAAGCAGA | -0.00339 |
| GCGTATAC | 0.365 |
| GAGCGAGA | -0.0193 |
| GCGGAATA | 0.0622 |
| CGAATACC | -0.0967 |
| AATACGTA | 0.482 |
| AACCACGT | 0.371 |
| AAGAGCAT | 0.0596 |
| CCTACGCA | 0.361 |
| CACGTAAG | 0.448 |
| CGCTATGC | 0.147 |
| GGTATTTA | 0.0513 |
| AACGTAAC | 0.441 |
| GACGTGCC | 0.266 |
| ATCAAGTA | 0.0281 |
| AACACCAA | 0.109 |
| AGCTCAAT | 0.016 |
| CACTATAG | -0.00316 |
| AAACAAGG | -0.131 |
| ACGTGATC | 0.432 |
| GTACGTGA | 0.416 |

| Sequence | PBM E-score |
| --- | --- |
| CATGCCAG | -0.191 |
| AATACCGG | 0.00982 |
| AACGTGAC | 0.277 |
| AGGCTTGA | -0.0134 |
| ACCAGAGT | -0.256 |
| AACCGCCC | -0.295 |
| AGACGTAA | 0.447 |
| ACGTTACC | 0.297 |
| CACGTTGA | 0.25 |
| AGGCACTA | -0.0926 |
| GCAATGAA | 0.128 |
| GTCCGTAA | 0.00251 |
| CAGTGACC | -0.18 |
| GGACCTCA | -0.0759 |
| GCGTCACC | 0.341 |
| CCACGTAA | 0.456 |
| AAATCAGG | 0.0636 |
| CCCCACGA | -0.128 |
| AGGTTAAA | -0.104 |
| CCAAGTGC | -0.285 |
| GACGTGTA | 0.374 |
| ATTGACGC | 0.319 |
